Test results: PubChem BioAssay AID435000 (NMMLSC, 2010)
The list shows a part of the results.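 How the source made its calls: active means fluorescence response below 15%; inactive means the rest.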

Experiment: yeast superoxide dye artefact check – S. cerevisiae BY4741, flow cytometry, artefact control for yeast caloric restriction mimetic project (AID 435000);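 further: percent of the mean fluorescence averaged over all compound wells on the plate; lower means stronger quenching of DHE signal or ROS scavenging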
Details: S. cerevisiae BY4741, DHE fluorescence, at 10 µM, active compounds read low

Fluorescence response, inactive:
CSc1ncc(Cl)c(C(=O)Nc2cc(C)ccc2C)n1 95.1%, O=C(CSCc1ccccc1)Nc1ccccc1 111%, CCN(CC)c1ccc(NC(=O)CN2CCN(c3ccccn3)CC2)cc1 95.7%, COc1cc(-c2nnn(CC(=O)NCc3ccccc3)n2)cc(OC)c1OC 99.2%, CC(C)NC(=O)/C(C#N)=C\c1ccc(N(C)C)c(Br)c1 92.3%, CNC(=O)c1cccc2nc3ccccc3nc12 105%, Cc1cc(C(F)F)n2nc(C(=O)Nc3ccc(S(=O)(=O)NC45CC6CC(CC(C6)C4)C5)cc3)nc2n1 104%, Cn1c(Nc2ccccc2)cc(=O)n(C)c1=O 113%, COc1ccc(NC(C)=O)cc1NC(=O)CN1CCN(c2ccccn2)CC1 96.8%, O=C(Nc1ccc(Br)cn1)c1ccc([N+](=O)[O-])cc1Cl 94%, CCn1c2ccccc2c2cc(CC(N)=O)ccc21 105%, CN1CCN(c2cc3c(cc2F)c(=O)c(C(=O)O)cn3CCF)CC1 100%, COc1ccc(CCNC(=O)c2ccccc2-c2ccccc2C(=O)O)cc1OC 110%, CSc1sc(C(=O)NNC(=O)c2ccc(Cl)cc2)c2c1C=CCC2 92.4%, COc1cc(NC(=O)CSc2ccc(-c3cccnc3)nn2)cc(OC)c1 123%, CCCC(C)C(=O)OCC(=O)Nc1c(Br)cc(C)cc1Br (configuration not stated) 89.1%, Cc1ccc2cccc(S(=O)(=O)N3CCN(c4ccccc4F)CC3)c2n1 104%, CCN(CC)C(=O)CSc1nnc(-c2cccc(OC)c2)o1 110%, Cc1ccc(-c2nnc(Nc3ccc(C(=O)N(C)C)cc3)c3ccccc23)cc1S(N)(=O)=O 113%, CC(=O)c1ccc2c(c1)c1ccccc1n2CC(C)C 107%, O=C(O)C1CCCN1S(=O)(=O)c1ccc(Br)cc1 (configuration not stated) 90.2%, O=[N+]([O-])c1ccc2c(c1)Nc1nc3ccccc3nc1N2 92.7%
